Test results reported in PubChem BioAssay (NCATS).
Values joined by “and” are separate entries in the source; they are usually repeats but may differ in a detail not shown here. Equal values may be shown once. Inconclusive results are not listed. Some structures have more than one record in an assay (separate samples or runs), and their calls can disagree. Active and inactive are the calls of the source. The call rests on the fitted dose curve; in most records, active means well fitted curve in the direction sought with a large enough effect; inconclusive means small, poorly fitted or top-dose-only effect, or another doubt; inactive means no such curve, though single readings can be large; an effect the other way counts as inactive or inconclusive.

What was measured:
[1] = Viability qHTS for spleen associated tyrosine kinase inhibitor (SYKi) naive MV4-11 cells (AID 1963823); further: nearly all actives have a fitted effect of over 40% in size
Method in brief: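 Viability of MV4-11 AML cells lacking prior SYK inhibitor exposure is scored by CellTiter-Glo luminescence following 72 hr compound incubation at 37 C, 5% CO2, seeded at 500 cells per well.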

[2] = Viability qHTS for spleen associated tyrosine kinase inhibitor (SYKi) drug resistant MV4-11 cells (AID 1963824); further: nearly all actives have a fitted effect of over 35% in size
Method in brief: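 SYK inhibitor-resistant MV4-11 AML cells, 500 per well, added to predispensed compounds and incubated 72 hr at 37 C, 5% CO2. Viability measured by CellTiter-Glo luminescence after 10 min at room temperature.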

[3] = Cellular viability qHTS for adrenocortical cancer (ACC) cell line SW-13 (AID 1963989); conditions: SW-13 ACC cells viability, CellTiter-Glo, 48 h; activity (max response): stronger effect = lower value; further: nearly all actives have a fitted effect of over 65% in size;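 on activity (max response): cells grown in serum-free medium with ITS supplement; on the % scale 0 is the no-effect control and ±100 the full control effect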
Method in brief: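 Luminescent ATP read-out (CellTiter-Glo, 20 min at room temperature) measured metabolically competent SW-13 cells after 48 h compound treatment. Final concentrations spanned up to 46 uM; bortezomib served as positive control.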

[4] = Cellular viability qHTS for adrenocortical cancer (ACC) cell line NCI-H295R (AID 1963990); further: nearly all actives have a fitted effect of over 60% in size
Method in brief: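 IC50 and maximal efficacy derive from four-parameter logistic modelling of titration curves, with reads scaled between DMSO-only wells (0%) and doxorubicin hydrochloride (100% inhibition). Compounds spanned up to 46 uM over 48 h.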
Potency means the concentration at half of the fitted maximal effect.

Question: What does the source list for `CCS(=O)(=O)Nc1ccc(Oc2ccc(F)cc2F)c(-c2cn(C)c(=O)c3[nH]ccc23)c1`?
Answer: Potency [1]: 3.7 nM (active); Potency [2]: 4.2 nM (active); Potency [3]: 2000 nM (active); Potency [4]: 5010 nM (active)

Question: For `O=C(CCCCCCC(=O)N/N=C/c1ccc(N(c2ccccc2)c2ccccc2)cc1)NO`, which Potency [1] is on record?
Answer: The Potency was 4170 nM (active).

Question: And the Potency [2]?
Answer: Its Potency is 4170 nM (active).

Question: What about the Potency [3] of the same compound?
Answer: Its Potency is 28200 nM (active).

Question: And the Potency [4]?
Answer: The Potency was 631 nM (active).

Question: For `O=c1oc2c(C3OCCCO3)c(O)ccc2c2c1CNCC2`, which Potency [1] is on record?
Answer: Its Potency is 13200 nM (active).

Question: And the Potency [2]?
Answer: The Potency was 11800 nM (active).

Question: And the activity (max response) [3]?
Answer: Its activity (max response) is 5.04% (inactive).

Question: What about the Potency [4] of the same compound?
Answer: The Potency was “inactive”.

Question: Which Potency [1] does the source give for `Cc1c(NC(=O)OCC2COCCN2)cn2ncnc(Nc3ccc4c(cnn4Cc4cccc(F)c4)c3)c12` (stereo unspecified) here?
Answer: Its Potency is 4.61 µM (active) and 16.6 µM (active).

Question: What about the Potency [2] of the same compound?
Answer: The Potency was 5.8 µM (active) and 16.6 µM (active).

Question: What about the Potency [3] of the same compound?
Answer: The Potency was 22400 nM (active).

Question: And the Potency [4]?
Answer: Its Potency is 31600 nM (active).

Question: For `FC(F)(F)c1ccc(Nc2nc(-c3c(C(F)(F)F)nc4ccccn34)cs2)cc1`, which Potency [1] is on record?
Answer: Its Potency is 184 nM (active).

Question: And the Potency [2]?
Answer: The Potency was 130 nM (active).

Question: What about the Potency [3] of the same compound?
Answer: Its Potency is 282 nM (active).

Question: What about the Potency [4] of the same compound?
Answer: Its Potency is 316 nM (active).

Question: Which Potency [1] does the source give for `C/C=C/c1ccc(O)c(OC)c1` here?
Answer: The Potency was “inactive”.

Question: What about the Potency [2] of the same compound?
Answer: Its Potency is “inactive”.

Question: And the activity (max response) [3]?
Answer: The activity (max response) was 1.66% (inactive).

Question: What about the Potency [4] of the same compound?
Answer: The Potency was “inactive”.

Question: For `Nc1ccc(O)c([N+](=O)[O-])c1`, which Potency [1] is on record?
Answer: Its Potency is “inactive”.

Question: And the Potency [2]?
Answer: The Potency was 61.1 nM (active).

Question: And the activity (max response) [3]?
Answer: Its activity (max response) is 0.787% (inactive).

Question: And the Potency [4]?
Answer: Its Potency is “inactive”.

Question: Which results are given for `CO[C@@H](C)Cn1c(=O)n(C)c2cnc3ccc(-c4cncc(C(C)(C)O)c4)cc3c21`?
Answer: Potency [1]: 82 nM (active); Potency [2]: 332 nM (active); Potency [3]: 3550 nM (active); Potency [4]: 891 nM (active)

Question: Which results are given for `Clc1cc2c(NC3CCCC3)nnc(-c3ccncc3)c2cc1Cl`?
Answer: Potency [1]: inactive and 18.6 µM (active); Potency [2]: 13200 nM (active); activity (max response) [3]: -2.48% (inactive); Potency [4]: inactive
